Screening data as filed in PubChem BioAssay.
A selection: hits, their analogues and other compounds. The true share with any hit is near 4.1%.
DAX1 inh-1 = inhibits human nuclear receptor DAX1; P51843; inhibition, % at 6.75 µM; HEK293 Gal4-DAX1 luciferase reporter, luminescence; 340,000 tested, 0.99% active;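 active = inhibition above the mean over all tested compounds plus 3 SD, cut at about 4.2% in these data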;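 note: inhibition shows as a rise in luminescence from relieved DAX1 repression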
hcDAF-12 act = activates DAF-12 receptor from parasite H. contortus | 370,000 tested, 1.4% active | activation, % at 6.8 µM | HEK293 hcDAF-12 lit1-tk-luc reporter, luminescence; 0% DMSO, 100% Δ7-dafachronic acid;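 active = activation above the mean of all tested compounds plus 3 SD, cut at about 5.5% in these data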
ssDAF12 agonist = activators of S. stercoralis DAF-12 nuclear receptor. HEK293 ssDAF-12/GRIP1 lit1-tk-luc reporter, luminescence; % of 3 µM dafachronic acid response. activation, % at 6.8 µM. 370,000 tested, 1% active;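 active = activation above the mean over all tested compounds plus 3 SD, cut at about 0.9% in these data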
DAX1 inh-2 = blocks DAX1 repression of SF-1 activated StAR promoter | HEK293T StAR-luciferase reporter, SF-1/DAX-1 repression relief | inhibition, % at 6.8 µM | 370,000 tested, 1.1% active | AID 652010;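 active = inhibition above the mean over all tested compounds plus 3 SD, cut at about 3.6% in these data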;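 note: higher inhibition means more luminescence from relief of DAX-1 repression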
hgDAF12 agonist = agonists of H. glycines DAF-12 nuclear receptor; HEK293 GAL4-hgDAF12 UAS-luciferase reporter, agonist luminescence; normalized to butyrate control; activation, % at 6.8 µM; 370,000 tested, 1.8% active;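 active = activation above a cutoff set at the mean of all screened compounds plus 3 SD, cut at about 10% in these data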
hgDAF12 ag = hgDAF-12 agonism, confirmation assay | 3,300 tested, 80% active | activation, % at 6.8 µM | HEK293 GAL4-hgDAF12 luciferase reporter, agonist mode; percent of butyrate response | shares compounds with hgDAF12 agonist;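 active = mean activation over triplicate wells above the hit cutoff derived from the earlier primary screen, cut at about 11% in these data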
LXR ag 2 = LXR-beta agonism as DAF-12 counter-screen. AID 743051. activation, % at 6.8 µM. HEK293 Gal4-LXR luciferase reporter, 24 h. shares compounds with hgDAF12 agonist. 3,300 tested, under 10 active;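 active = mean activation of the triplicate above a set limit carried over from the primary screen, none filed active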
Target sequence (P55055 whole entry, looked up, the tested form may be a part): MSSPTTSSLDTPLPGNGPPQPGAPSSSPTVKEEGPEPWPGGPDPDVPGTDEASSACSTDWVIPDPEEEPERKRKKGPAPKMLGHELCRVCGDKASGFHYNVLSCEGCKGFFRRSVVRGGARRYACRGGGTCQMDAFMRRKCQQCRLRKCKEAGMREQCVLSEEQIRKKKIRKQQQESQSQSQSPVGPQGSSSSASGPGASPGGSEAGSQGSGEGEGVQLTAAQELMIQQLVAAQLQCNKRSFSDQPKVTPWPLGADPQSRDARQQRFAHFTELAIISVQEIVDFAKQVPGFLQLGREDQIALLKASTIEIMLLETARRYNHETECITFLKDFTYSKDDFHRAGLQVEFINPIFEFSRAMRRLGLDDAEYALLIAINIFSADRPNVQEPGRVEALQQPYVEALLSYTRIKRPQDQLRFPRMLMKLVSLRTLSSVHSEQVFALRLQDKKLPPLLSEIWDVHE
Each line names hits and unclear results; the compound was inactive in the other large screens (follow-up assays come after a bar, where shown).

Cc1cccc(-c2nnc(SCC(=O)Nc3cccc4ccccc34)n2Cc2ccco2)c1	none (no result: DAX1 inh-1)
CC(=NNc1ccc([N+](=O)[O-])cn1)c1ccccc1	hgDAF12 agonist 13 | hgDAF12 ag 16 | LXR ag 2 inactive
CN(C)c1ccc(/C=C2\CCCc3c2nc2ccccc2c3C(=O)O)cc1	hcDAF-12 act 5.7, ssDAF12 agonist 1.6, hgDAF12 agonist 13 | hgDAF12 ag 13 | LXR ag 2 inactive
O=C(N=C1SCC(=O)N1c1ccccc1Cl)c1ccccc1	hgDAF12 agonist 17 | hgDAF12 ag inactive | LXR ag 2 inactive
Cc1ccc(/C=C/C(=O)c2ccc(N3CCOCC3)cc2)s1	hgDAF12 agonist 14.4 | hgDAF12 ag inactive | LXR ag 2 inactive
c1cn2cc(-c3ccc4c(c3)OCO4)nc2s1	hcDAF-12 act 6.5, ssDAF12 agonist 1.6, DAX1 inh-2 4.3, hgDAF12 agonist 16.2 | hgDAF12 ag 15.6 | LXR ag 2 inactive
CCC(=O)c1c(NC(CC)CO)cc(C)oc1=O (stereo unspecified)	none
CCCC(=O)Oc1cccc(C2NC(=O)c3ccccc3O2)c1 (stereo unspecified)	none
CCOc1ccc(N2C(=O)C3ON(c4ccccc4)C(c4cccs4)C3C2=O)cc1 (stereo unspecified)	none
COC(CNC(=O)[C@H](Cc1ccccc1)NC1(C(=O)NC2CCCCC2)CCC1)OC	none (no result: DAX1 inh-1, DAX1 inh-2)
Cc1ccc(-c2nc(C#N)c(NCc3ccco3)o2)cc1	hgDAF12 agonist 14.5 | hgDAF12 ag 16.3 | LXR ag 2 inactive
C[C@@H](C(=O)Nc1ccc2c(c1)OCCO2)n1nnc2ccccc2c1=O	hgDAF12 agonist 13 | hgDAF12 ag 14 | LXR ag 2 inactive
O=C(Cc1ccccc1[N+](=O)[O-])NCc1ccccc1Cl	hgDAF12 agonist 14 | hgDAF12 ag 14 | LXR ag 2 inactive
O=C(Nc1ccccc1)c1ccc(CSc2ncccn2)cc1	hgDAF12 agonist 15.9 | hgDAF12 ag 16.8 | LXR ag 2 inactive
Cc1ccc2cc3cc(C(=O)N4CC(C)CC(C)C4)oc3nc2c1 (stereo unspecified)	none
Cc1ccc(OCCOc2c(Cl)cc(Cl)cc2Cl)c([N+](=O)[O-])n1	none (no result: DAX1 inh-1, DAX1 inh-2)
O=C(c1ccc(Cl)cc1)c1cnc(-c2ccccc2)s1	none
Cc1nc(/C=C/c2ccccc2)cc(/C=C/c2ccccc2)n1	none
Cc1cc(/C=N/NC(=O)c2ccoc2C)cc(C)c1O	DAX1 inh-1 4.8, DAX1 inh-2 4.3, hgDAF12 agonist 18 | hgDAF12 ag 14 | LXR ag 2 inactive
CN(C)S(=O)(=O)N1CCc2ccccc21	none
CC(=O)Nc1ccc(SC(C)C(=O)NC2CCCC2)cc1 (stereo unspecified)	none
O=C(Nc1ccc(Br)cc1)c1ccc2ncsc2c1	ssDAF12 agonist 1.0, hgDAF12 agonist 19 | hgDAF12 ag 15 | LXR ag 2 inactive
C/C(=C\c1ccccc1)C(=O)Nc1nccs1	hgDAF12 agonist 16 | hgDAF12 ag 12 | LXR ag 2 inactive
CN(C)c1ccc(NC(=S)OC2CCC23CCC(c2ccccc2)CC3)cc1 (stereo unspecified)	none (no result: DAX1 inh-1)
O=C(c1ccco1)N1CCc2ccccc21	hgDAF12 agonist 14 | hgDAF12 ag inactive | LXR ag 2 inactive
Cc1ccc(NC(=O)Nc2cnc3ccccc3c2)cc1	DAX1 inh-2 3.7, hgDAF12 agonist 15 | hgDAF12 ag 20 | LXR ag 2 inactive
N/C(=N\OC(=O)c1ccco1)c1ccccn1	hgDAF12 agonist 14 | hgDAF12 ag inactive | LXR ag 2 inactive
Nc1ccc(-c2nc3ccccc3s2)cn1	hgDAF12 agonist 14 | hgDAF12 ag 20 | LXR ag 2 inactive
COC(=O)[C@]1(CNC(=O)C(F)(F)F)CC(=O)N(C)[C@@H]1c1ccccc1	none (no result: DAX1 inh-1)
C[C@@H]1OC(C2CCCCC2)N(C)[C@H]2C[C@H]3c4[nH]c5cccc(-c6ccccc6)c5c4CCN3C[C@@H]12 (stereo partly specified)	none (no result: DAX1 inh-1)
Cc1nc2ccc(NC(=O)Cc3cccc(F)c3)cc2s1	none
O=C(O)CC1=C(Nc2ccccc2)C(=O)N(c2ccccc2)C1c1ccc(F)cc1 (stereo unspecified)	hgDAF12 agonist 18 | hgDAF12 ag 11 | LXR ag 2 inactive
O=C(O)CCCC1(C(=O)O)CCCC1	none
O=C(CNC(=O)CNC(=O)c1ccc(Cl)cc1Cl)NCc1cccc(Cl)c1	none
Cc1cccc(NC(=S)N(C)Cc2cn(C)c3ccccc23)c1	none
COC(=O)c1ccc2nc(C3CCCCC3)c(CC(C)(C)C)n2c1	none (no result: DAX1 inh-1)
COC(=O)C1=C(C)N(Cc2cccc(C(F)(F)F)c2)C(=NCc2ccc(OC)cc2)NC1c1ccccc1C(F)(F)F (stereo unspecified)	none (no result: DAX1 inh-1)
O=C(/C=C/Nc1ccc(Oc2ccccc2Cl)cc1)c1ccco1	hgDAF12 agonist 14.6 | hgDAF12 ag 16.6 | LXR ag 2 inactive
CCN(CC)CC(O)CNc1ccnc2c(Cl)ccc(Cl)c12 (stereo unspecified)	hgDAF12 agonist 13 | hgDAF12 ag inactive | LXR ag 2 inactive
Clc1ccc(Cl)c2sc(N3CCOCC3)nc12	none
COc1ccc(C(=O)NN=C2CCCC2)cc1	none
Fc1ccc(-c2nnn3c2nc(NCc2ccccc2)c2ccccc23)cc1	none
CCOC(=O)C1C(c2cccnc2)NC(=O)NC1(O)C(F)(F)F (stereo unspecified)	none
CN(C(=O)/C=C/c1ccccc1)C1CCCCC1	hgDAF12 agonist 14 (no result: DAX1 inh-1) | hgDAF12 ag 17 | LXR ag 2 inactive
COC(=O)c1ccc(-c2ccc(Cl)cc2)nc1C	DAX1 inh-2 4.3, hgDAF12 agonist 14 | hgDAF12 ag 20 | LXR ag 2 inactive
O=C(Nc1ccc(F)c(Cl)c1)c1nsc(Cl)c1Cl	hgDAF12 agonist 13 | hgDAF12 ag 16 | LXR ag 2 inactive
O=C(Nc1ccc2c(c1)OCO2)c1ccncc1	none
COc1ccccc1C(=O)NNC(=O)c1ccc2ccccc2c1	none
CCC/C=N/NC(=O)c1cccc(Br)c1	hgDAF12 agonist 14.4 | hgDAF12 ag inactive | LXR ag 2 inactive
